Results reported in PubChem BioAssay AID489025 (Southern Research Specialized Biocontainment Screening …, 2010).
In all, about 2,300 compounds went through this assay and about 790 (34%) were called active. The list shows a part of the results. Results with a measured potency or affinity are listed apart. A number with no mark means an inactive call. No rule for the calls is given here.

assay: THP-1 cell cytotoxicity, dose response, cytotoxicity control for non-replicating M. tuberculosis project (AID 489025); details: THP-1 cell viability; series mostly up to 40 µM; viability: at the top concentration

SMILES	viability [%]
Cc1ccc(SCCC(=O)OCC(=O)NCC2CCCCC2)cc1	117
Cc1ccccc1OCCC(=O)OCC(=O)NNC(=O)c1cccs1	109
COc1cc(/C=N/NC(=O)c2ccncc2)ccc1OC(=O)c1cccc(F)c1	106
O=C(NNc1ccc([N+](=O)[O-])cc1)C1CC1c1ccccc1 (stereo not given)	102
Cc1ccc(NC(=O)C2CC2c2ccccc2)cc1 (stereo not given)	83.2
O=C(N/N=C/c1cccc2nccnc12)c1ccncc1	82.7
O=C(COC(=O)c1ccc(Br)o1)NC1CCCCC1	117
Cc1ccc(CSCCNC(=O)c2cccc([N+](=O)[O-])c2)cc1	94.1
O=C(N/N=C/c1ccccn1)c1cccc([N+](=O)[O-])c1	79.6
CC(/C=C/c1cccc([N+](=O)[O-])c1)=N\NC(=O)c1ccncc1	86.4
COc1cccc(OCCNC(=O)c2cc([N+](=O)[O-])cc([N+](=O)[O-])c2)c1	98.9
O=C(N/N=C/C=C/c1cccc([N+](=O)[O-])c1)c1ccncc1	96
FC(F)(F)c1ccc(-c2nnc(-c3cccnc3)o2)cc1	108
CC1CCCN(CCSc2ccc(Cl)cc2)C1 (stereo not given)	93.1
CCC(C)(C)c1ccc(OCC(=O)Nc2ccncc2)cc1	117
COc1ccc(-n2c3c(cc(C(=O)NNc4ccccc4)c2=O)C(=O)CC(C)(C)C3)cc1	108
Cc1cccc(NC(=O)COC(=O)CCc2c[nH]c3ccccc23)c1	109
Cc1ccc(C(C)C)c(OCC(=O)OCc2c(C)noc2C)c1	106
CCOC(=O)COc1ccc(C(=O)Nc2cccc(Cl)c2C)cc1	108
CCOC(=O)Cc1nc2cc(Cl)ccc2o1	104
c1ccc(-c2nnc(SCc3nnc(-c4cccs4)o3)o2)cc1	112
O=C1c2ccccc2CC1Sc1nnc(-c2ccncc2)o1 (stereo not given)	111
CCCCCCOc1ccc(N2C(=O)CC(N3CCN(C(=O)c4ccco4)CC3)C2=O)cc1 (stereo not given)	96.9
Cc1ccccc1NC(=O)C1COc2ccccc2O1 (stereo not given)	88

SMILES	viability [%]
CC(/C=C/c1ccc2c(c1)OCO2)=N/NC(=O)C1COc2ccccc2O1 (stereo not given)	89
CC(C)(C)c1ccc2c(c1)OC(C(=O)N/N=C\c1ccccn1)CO2 (stereo not given)	114
O=C(Nc1ccc([N+](=O)[O-])cc1)C1COc2ccccc2O1 (stereo not given)	92.3
O=C(Nc1cccc([N+](=O)[O-])c1)C1COc2ccccc2O1 (stereo not given)	89.2
O=C(Nc1cccc(Cl)c1)C1COc2ccccc2O1 (stereo not given)	81
CC(C)NC(=O)C1COc2ccccc2O1 (stereo not given)	85.2
COc1ccc(NC(=O)C2COc3ccccc3O2)cc1 (stereo not given)	111
CN1CCC(O)(c2ccccc2)C(C(=O)c2ccccc2)C1 (stereo not given)	93.6
COc1cccc(NC(=O)COC(=O)Cc2ccc(Br)cc2)c1	122
COc1ccc(OCCC(=O)OCC(=O)Nc2ccc(Br)cc2)cc1	107
Cn1ccsc1=NC(=O)c1ccccc1F	98.2
Cc1ccccc1C(=O)NNc1ccc([N+](=O)[O-])cc1	112
CC(C)(C)Sc1ccc2nc3c(n2c1)CCCC3	77.6
COc1ccc(N=Cc2nc(-c3ccccc3)oc2OC(C)=O)cc1	103
CCCOc1ccc(N2C(=O)CC(N3CCCC(C(=O)N4CCCC4)C3)C2=O)cc1 (stereo not given)	128
Cc1ccc(C2=NN(C)c3nc4ccccc4n3C2)cc1	77.3
COc1cccc(C(=O)OCC(=O)c2ccc(Br)s2)c1OC	112
O=C(COC(=O)c1ccccc1)NC12CC3CC(CC(C3)C1)C2	90.6
C=CCN1C(=O)C2(NNc3ccccc3O2)c2ccccc21 (stereo not given)	75.5
O=C(NCCC1=CCCCC1)c1coc(=O)c(Br)c1	107
COc1ccc(C2=Nc3ccccc3OC2)cc1	94.8
Cc1ccc(N2C(=O)CC(Sc3nccc(C)n3)C2=O)cc1 (stereo not given)	94.9
COc1ccc(C(=O)OCn2nnc3ccccc3c2=O)cc1[N+](=O)[O-]	107
COC(=O)c1ccc(Cn2cc(C(F)(F)F)cc([N+](=O)[O-])c2=O)cc1	111

SMILES	viability [%]
Cc1cccc(C)c1NC(=O)COC(=O)CCc1c[nH]c2ccccc12	126
C=C[C@]1(C)C=C2CCC3[C@](C)(CCC[C@@]3(C)C(=O)O)C2CC1 (stereo not given in full)	104
Cc1nnc(C)n1/N=C/c1cc(Br)cc(Br)c1O	77.9
Oc1c(Br)cc(Br)cc1/C=N/c1nccs1	97.5
Cc1ccc(-c2nnc(SCC#CCOC(=O)c3ccco3)o2)cc1	103
CCOC(=O)COc1ccc2c(c1)c(C(=O)OCC)c(C)n2CC	99.8
COc1ccc(OCC(=O)NNC(=O)c2ccccn2)cc1	104
O=C(Nc1ccccc1N1CCCC1)c1cccc(F)c1	105
O=C(N/N=C/c1ccc[nH]1)c1cccnc1	119
O=C(Nc1ncccc1O)c1ccc(Oc2ccccc2)cc1	90.7
O=C(COc1ccc(Cl)cc1)NNC(=O)c1ccccn1	108
COc1cccc(NC(=O)c2ccc(C(=O)c3ccccc3)o2)c1	85.4
COC(=O)c1ccc(OCC(=O)c2cccc(OC)c2)cc1	108
CCc1ccc(NC(=O)C(=O)NNC(=O)COc2cccc(OC)c2)cc1	91.4
Brc1ccc(CSc2nnc(-c3ccco3)o2)cc1	85.3
COc1ccc([C@@]2(O)c3c(ccc(CC=C(C)C)c3O)NC(=O)[C@@H]2OC)cc1	95.8
CCCOC(=O)NC1CCS(=O)(=O)C1 (stereo not given)	95.1
Cc1ccc(Sc2ccc(C=C3C(=O)N(C)C(=O)N(C)C3=O)o2)cc1	96.4
CCc1ccc(N2C(=O)CC(N3CCC(C(=O)OC)CC3)C2=O)cc1 (stereo not given)	109
CCOC(=O)c1c(C)n(C)c2ccc(OC(C)C(=O)OC)cc12 (stereo not given)	123
O=C(COc1c(Br)cc(Br)c2cccnc12)N1CCCCC1	79.9
COc1ccc(CN2CCC(C(=O)Nc3ccc(Oc4cccnc4)cc3)CC2)c(C)c1C	81.3
CCOC(=O)C1(CCc2ccccc2)CCN(Cc2ccccn2)CC1	72.8
COc1ccc(/C=N/NC(=O)c2ccncc2)cc1CN1CCOCC1	112

SMILES	viability [%]
O=C(CCN1CCOCC1)c1ccc(Cl)cc1	87.8
Oc1ccc(F)c2cccnc12	87.5
COc1cc(OC)cc(OC(=O)c2ccc3c(=O)n4c(nc3c2)CCC4)c1	100
COc1cc(NC(=O)N2CCOCC2)cc(OC)c1	105
Cc1cccc(C2=N/C(=C\c3cccnc3)C(=O)O2)c1	117
O=C(CCSc1nnc(-c2ccccc2)o1)N1CCOCC1	114
Cc1cc(C)cc(OC(=O)c2cccnc2)c1	87.5
O=C(OCn1nnc2ccccc2c1=O)c1ccc(N2CCOCC2)c([N+](=O)[O-])c1	105
Cc1[nH]n(-c2ccccc2)c(=O)c1C=Nc1cnc2ccccc2c1	103
Cc1cc(CN(C)C)c(O)c(C2(C)CCCCC2)c1	108
Cc1cccc(NC(=O)COC(=O)c2cc3ccccc3oc2=O)c1	114
O=C1NC(=O)C(=Cc2ccc(-c3ccc(Cl)cc3)o2)C(=O)N1	113
O=C(Oc1c(-c2ccco2)oc2ccccc2c1=O)c1cccnc1	73.6
CC(C)Oc1ccc(C(=O)CCN2CCCCC2)cc1	112
COc1ccc(C(=O)CCN2CCCCCC2)cc1	75.2
CCOc1ccc(-c2nc3ccccc3c(=O)o2)cc1	116
O=C(CCSc1ccccc1)N1CCCC1	109
O=C(CCN1CCCCCC1)c1ccccc1	83.7
CCOc1ccc(OC(=O)c2ccc3c(=O)n4c(nc3c2)CCC4)cc1	93.9
COc1ccc2cc(C(=O)C3CCCN(Cc4ccccn4)C3)ccc2c1 (stereo not given)	88
CC(C)COc1ccc(C(=O)CCN2CCCCC2)cc1	88.7
COc1ccc(NCC(=O)N2CCCC2)cc1Cl	87.4
CC1C/C(=N/NC(=O)c2cccc(F)c2)c2ccc(O)cc2C1 (stereo not given)	91.1
CN1CCN(Cc2cc(C(C)(C)C)c(O)c(C(C)(C)C)c2)CC1	104

SMILES	viability [%]
COc1cc(/C=C2\C(=O)N(c3ccc(S(N)(=O)=O)cc3)N=C2C)ccc1OC(=O)c1ccco1	112
CCC(C)n1nnc2c(=O)oc3ccccc3c21 (stereo not given)	98.7
COc1ccc(OCC(=O)N/N=C2\CCc3ccccc32)cc1	115
Cc1ccc(NC(CC(=O)c2ccccc2)C(=O)O)cc1Cl (stereo not given)	113
CC(NC(=O)OCc1ccccc1)c1ccccc1 (stereo not given)	76.8
O=C(c1cccc2cccc(O)c12)N1CCCCC1	113
CCc1ccc(C(=O)NC2CCCCC2)s1	101
CC(C)(NO)/C(=N\O)c1ccccc1	92.4
Cc1c(Cl)cccc1NC(=O)C1COc2ccccc2O1 (stereo not given)	110
O=S(=O)(CCN1CCN(c2ccccn2)CC1)c1ccc(Cl)cc1Cl	107
O=C1NC(=O)N(Cc2ccc(F)cc2)C(=O)/C1=C\c1ccc([N+](=O)[O-])s1	77
COc1ccc(OC)c(N2C(=O)NC(=O)/C(=C/c3ccc([N+](=O)[O-])s3)C2=O)c1	92.7
O=C1NC(=O)C(=Cc2ccc(Oc3ccc([N+](=O)[O-])cc3)cc2)C(=O)N1	103
NNC(=O)COc1cccc(Oc2ccccc2)c1	105
CC(C(=O)OCC(=O)c1ccccc1)N1C(=O)C2C3CCC(C3)C2C1=O (stereo not given)	98.3
CC1=NN(C(=O)c2ccoc2C)C(O)(C(F)(F)F)C1 (stereo not given)	92.6
CC1=NN(C(=O)c2csc(C)c2)C(O)(C(F)(F)F)C1 (stereo not given)	111
CCC(=O)c1ccc(OCC(=O)OCC(=O)c2cc(C)n(C3CC3)c2C)cc1	106
Cc1ccsc1C(=O)OCC(=O)NCCC1=CCCCC1	87.4
NCCCN1CCOCC1	100
O=C1CC(N2CCC(C(=O)N3CCCCC3)CC2)C(=O)N1 (stereo not given)	123
COC(=O)c1cc(/C=C/c2ccccc2)on1	89.5
COc1ccc(C(=O)CC(=O)C(=O)NCCc2cccc(C)c2)cc1	99.6
O=C1NC(=O)N(Cc2ccco2)C(=O)/C1=C\c1cccn1CCOc1ccc(Cl)cc1	93.3
